This is a sample that favours compounds with a hit; in the whole collection about 3.2% have one here.
FBPA coupling cs: inhibits coupling enzyme system, counter-screen for aldolase hits; coupling enzyme system counterscreen, AmpLite Red fluorescence; activity change, negative = inhibition, % at 58.2 µM, hits read low; 290,000 tested, 0.67% active; AID 2472; in the data active means activity change below about -30%
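Compounds tested against the coupling enzymes alone at 57.5 uM final; readout was AmpLite Red fluorescence (525/598 nm) after 20 min at RT.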
USP2a block: blocks human ubiquitin-specific protease USP2a; O75604; USP2 core, Ub-CHOP2 coupled fluorogenic reporter, 485/531; Potency, µM (doses to about 38.3 µM), inactives show at the highest dose activity change, negative = inhibition, hits mostly inhibitors; 330,000 tested, 0.01% active;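 further: potency means the concentration at half of the fitted maximal effect; plate controls were DMSO wells for no effect and full inhibition by NEM control for full effect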
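Deubiquitinase activity read as fluorescence (485/531 nm) after Ub-CHOP2 cleavage activates the enterokinase reporter on its substrate; USP2 core 10nM, Ub-CHOP2 and substrate 25nM each, 30min compound preincubation then 60min RT; data normalized to NEM, curves fitted.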
VDR inhibitor: vitamin D3 receptor (human) inhibition; P11473; VDR-SRC2-3 peptide fluorescence polarization, 2 h; Potency, µM, inactives show max response, negative = inhibition, actives largely listed as inhibitors; 400,000 tested, 0.93% active; AID 504847; further: potency means the concentration at half of the fitted maximal effect
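Fluorescence polarization assay of small-molecule disruption of VDR binding to coregulator peptide SRC2-3. Compounds and controls pin-transferred, then read after 2 h incubation at ambient room temperature.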
GALK inh: inhibitors of human galactokinase | P51570 | Purified GALK, Kinase-Glo residual ATP luminescence | Potency, µM (titrated, usually from 57.5 µM), inactives show at the highest dose activity change, negative = inhibition, hits mostly inhibitors | 270,000 tested, 0.007% active; further: potency means the concentration at half of the fitted maximal effect
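ATP-depletion format; final 35 uM ATP, 100 uM D-galactose, 5 nM enzyme; pH 8.0 HEPES/Mg2+ buffer; 60 min RT; luminescence read 10 min after detection reagent.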
USP1-UAF1 inh: inhibitors of human USP1/UAF1 deubiquitinase; O94782; recombinant USP1/UAF1, Ub-Rhodamine cleavage fluorescence; Potency, µM (top dose mostly 57.1 µM), without a hit: at the highest dose activity change, negative = inhibition, actives largely listed as inhibitors; 390,000 tested, 0.23% active; further: potency means the concentration at half of the fitted maximal effect; nearly all actives have a fitted effect of over 60% in size
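USP1/UAF1 complex at 1 nM was preincubated with compound for 15 min at room temperature, then Ub-Rho substrate (150nM final) was added. Fluorescence (480/540 nm) was read kinetically, 6 reads every 60 seconds.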
PLK1 PBD block: inhibitors of human PLK1 polo-box domain binding | Potency, µM, without a hit: max response, negative = inhibition, hits mostly inhibitors | P53350 | 360,000 tested, 2.8% active | Plk1 PBD binding of FITC phosphopeptide, fluorescence polarization; further: potency means the concentration at half of the fitted maximal effect; series mostly up to about 57 µM; nearly all actives have a fitted effect of over 65% in size
Target sequence (P53350 whole entry, looked up, the tested form may be a part): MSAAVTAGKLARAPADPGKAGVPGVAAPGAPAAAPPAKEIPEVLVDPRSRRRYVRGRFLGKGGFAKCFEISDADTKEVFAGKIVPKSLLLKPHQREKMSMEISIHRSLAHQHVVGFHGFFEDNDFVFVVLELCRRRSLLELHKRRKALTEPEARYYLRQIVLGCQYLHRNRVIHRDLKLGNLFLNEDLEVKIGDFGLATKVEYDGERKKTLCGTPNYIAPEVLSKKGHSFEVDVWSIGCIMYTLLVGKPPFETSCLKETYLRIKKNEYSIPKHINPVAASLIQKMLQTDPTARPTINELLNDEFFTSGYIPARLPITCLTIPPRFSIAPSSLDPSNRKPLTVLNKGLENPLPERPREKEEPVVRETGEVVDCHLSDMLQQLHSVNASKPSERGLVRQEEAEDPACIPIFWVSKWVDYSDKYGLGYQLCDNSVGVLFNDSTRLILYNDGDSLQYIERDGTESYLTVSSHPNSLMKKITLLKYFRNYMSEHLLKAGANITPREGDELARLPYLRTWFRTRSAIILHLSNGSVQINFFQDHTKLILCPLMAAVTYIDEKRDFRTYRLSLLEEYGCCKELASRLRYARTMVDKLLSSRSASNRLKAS
* hit, by the source's call; ? = inconclusive; . = not tested or not shown; ! = not confirmed by another sample. Unless noted, the call rests on the fitted dose curve; in most records, active means well fitted curve in the direction sought with a large enough effect; inconclusive means small, poorly fitted or top-dose-only effect, or another doubt; inactive means no such curve, though single readings can be large; an effect the other way counts as inactive or inconclusive. Unless noted, on the % scale 0 is the no-effect control and ±100 the full control effect.

SMILES	FBPA coupling cs	USP2a block	VDR inhibitor	GALK inh	USP1-UAF1 inh	PLK1 PBD block
C/C(=N\NC(=O)COc1cc(C)cc(C)c1)c1ccc(N2CCOCC2)cc1	0.1	1.6%	-25.4%	0.7%	-6.5%	-13.1%
O=C(Nc1ccccc1)c1ccc(-c2ccc([N+](=O)[O-])cc2)o1	-0.6	1.0%	?	0.0%	-8.6%	-22.9%
Cn1sc(=O)n(Cc2ccccc2)c1=O	-2.5	.	5.01µM*	.	.	.
CC(=O)N1C(=O)C2(C(C#N)=C(N)Oc3n[nH]c(-c4ccccn4)c32)c2ccccc21 (stereo unspecified)	-3.5	-0.1%	-14.9%	-1.5%	-23.2%	23.8µM*
Cc1cccc(N2CCC(N3CCN(C4CCCCC4)C(CCO)C3)CC2)c1C (stereo unspecified)	-10.3	2.5%	7.5%	0.1%	-8.8%	5.3%
O=C(COc1ccc(Cl)cc1Cl)NCCSc1ccc(Cl)cc1	0.2	4.5%	-13.2%	2.1%	-6.8%	2.99µM*
CCCCNC(=O)C1CCN(Cc2nc(-c3ccc(OC)c(OC)c3)oc2C)CC1	.	.	-11.6%	.	-21.0%	.
Cc1cc(NC(=O)C2CC2)ncc1NC(=O)c1ccccn1	0.6	2.0%	-8.2%	1.9%	-26.5%	26.7µM*
CCOC(=O)/C(C#N)=C1\CC2CCC1(C)C2(C)C (stereo unspecified)	6.3	-0.9%	79.4µM*	-1.2%	4.8%	5.97µM*
CCN(CC(=O)Nc1ccc(OC)cc1)C(=O)c1ccc([N+](=O)[O-])cc1	0.2	0.0%	?	4.8%	-0.5%	6.7µM*
O=C(O)CCN1CC2([N+](=O)[O-])C=CC(=O)C([N+](=O)[O-])(C1)C2CC(=O)c1ccccc1 (stereo unspecified)	-51.7*	-3.4%	-14.2%	0.0%	-7.0%	-10.5%
O=C1c2ccccc2C(=O)N1OS(=O)(=O)c1ccc(F)cc1	0.8	0.8%	-1.7%	-1.1%	-19.5%	5.32µM*
CCC1OC(=O)C[C@@H](O)[C@H](C)[C@@H](OC2OC(C)CC(N(C)C)C2O)[C@@H](CC=O)C[C@@H](C)C(=O)/C=C/[C@]2(C)OC2C1C (stereo partly specified)	.	.	-2.9%	.	.	.
O=C(CCNc1ccccc1)c1cccc([N+](=O)[O-])c1	-1.6	1.3%	89.1µM*	0.2%	-24.5%	?
O=C1NCC2=C1C(c1ccccc1)Nc1ccccc1N2 (stereo unspecified)	-41.3*	-1.3%	4.2%	-0.5%	?	-16.1%
N/C(=N/OC(=O)c1cccc([N+](=O)[O-])c1)c1cccc([N+](=O)[O-])c1	1.2	-1.2%	0.5%	3.2%	-15.3%	4.5%
COC(=O)C1(C(=O)OC)C/C=C\C/C=C\c2ccccc2C1C[N+](=O)[O-] (stereo unspecified)	2.9	.	-10.0%	.	.	.
O=C1/C(=C/c2ccco2)SC(=S)N1C1CCS(=O)(=O)C1 (stereo unspecified)	-45.1*	-0.3%	-5.1%	5.0%	-18.0%	-13.7%
COc1cccc(Nc2n[nH]c(=S)s2)c1	1.1	4.2%	?	1.7%	-15.9%	23.8µM*
CCC(CO)Oc1cc(NCc2ccccc2)c2ncn(C(C)C)c2c1 (stereo unspecified)	.	0.6%	?	.	?	-2.3%
CO/N=C/NC(=O)c1ccc([N+](=O)[O-])c(CS(=O)(=O)c2ccc(Cl)cc2)c1	-2.4	-1.2%	?	-1.3%	-16.1%	2.99µM*
COc1ccc(N(C(=O)c2ccccc2)S(=O)(=O)c2cccs2)cc1	0.4	3.0%	22.4µM*	-0.7%	-10.6%	18.9µM*
COc1ccc2nc(-c3ccccc3)[nH]c2c1	-32.4*	-0.4%	1.2%	0.5%	-14.4%	-4.2%
CCNC(=S)NS(=O)(=O)c1ccc(CC)cc1	2.2	-0.6%	18.6%	-3.4%	-5.4%	-25.6%
Cc1cc(C(=O)N/N=C/C=C/c2ccccc2)n[nH]1	-0.7	0.0%	15.1%	.	1.3%	-1.9%
SMILES	FBPA coupling cs	USP2a block	VDR inhibitor	GALK inh	USP1-UAF1 inh	PLK1 PBD block
CC1Sc2ccc(S(=O)(=O)CCC(=O)N3CCc4ccccc43)cc2NC1=O (stereo unspecified)	.	1.2%	-19.4%	1.6%	-22.7%	29.9µM*
COCCC(=O)N1CCC(Oc2ccc(C(=O)N(C)C3CCCCC3)cc2)CC1	1.7	1.3%	1.0%	-1.4%	-8.2%	-7.5%
CCOC(=O)c1cc2c(=O)n3ccccc3nc2n(Cc2ccco2)c1=NC(=O)c1ccccc1OC	0.5	-0.4%	56.2µM*!	-0.1%	-6.8%	-11.5%
COc1ccc(Cn2c3nc4ccccc4nc3c3c(=O)n(Cc4ccco4)c(C)nc32)cc1	-6.1	0.5%	.	-4.2%	.	.
Cc1ccc(C2NC(=O)c3c(sc4c3CCN(C)C4)N2)s1 (stereo unspecified)	0.2	9.1%	?	-1.2%	?	-16.3%
NC1=CC(=O)c2cccc3cccc1c23	-33.8*	9.0%	.	-0.1%	.	.
Cc1ccc2c(c1)N(C(=O)CCC(=O)NCc1cccc(Br)c1)CC(C)O2 (stereo unspecified)	-0.9	-1.4%	3.1%	.	-4.2%	-13.0%
Cc1[nH]n(-c2ccccc2)c(=O)c1C(c1ccc(O)c([N+](=O)[O-])c1)c1c(C)[nH]n(-c2ccccc2)c1=O	.	.	?	.	-16.9%	23.8µM*
Cc1ccc(NC(=O)CN(C)C(=O)CSc2ccccc2F)cc1	.	4.1%	-4.2%	.	-3.1%	21.2µM*
Clc1ccccc1-c1nnc(COc2ccccc2)o1	.	.	6.1%	.	-17.4%	.
CN(C)CCCN1c2ccc(O)cc2Sc2ccc(Cl)cc21	.	.	.	.	-10.5%	0.5%
c1csc(C2=Nn3c(nnc3-c3ccncc3)SC2)c1	.	3.4%	-28.1%	-0.1%	-19.7%	26.7µM*
COc1cc(/C=C/C(=O)OCC(=O)Nc2ccc(S(N)(=O)=O)cc2)ccc1O	-2.3	1.0%	-9.1%	-2.0%	?	13.4µM*
CCOC(=O)C(Oc1ccc2c(-c3ccccc3)cc(=O)oc2c1C)c1ccccc1 (stereo unspecified)	-0.1	0.2%	?	-1.8%	-19.4%	3.5%
Cc1ccc(CSc2ccc(C(=O)N3CCOCC3)cc2[N+](=O)[O-])cc1	0.1	-0.9%	-10.8%	-0.9%	-1.7%	-4.0%
Cc1nc2ccccc2c2oc(C(=O)NCc3ccc4c(c3)OCO4)cc12	-0.6	-7.7%	-0.8%	-0.3%	-16.9%	3.1%
Cc1ccc(C(=O)NCC(=O)OCC(=O)NCCc2ccccc2)s1	2.1	0.8%	-17.8%	7.0%	-10.0%	26.7µM*
O=C1CCC(=O)c2ccc3c4c(ccc1c24)CC3	.	.	-5.7%	.	-4.4%	-7.2%
CCOC(=O)c1c(N)sc2c1CCS(=O)(=O)C2	1.0	-0.3%	-2.6%	2.6%	-6.7%	26.7µM*
Cc1ccc(-c2cc(C(=O)N/N=C/C=C/c3ccccc3)n[nH]2)s1	-1.0	-0.6%	?	0.8%	-25.6%	6.7µM*

Screens from PubChem.
